Results with a measured potency or affinity are listed apart. The source made the active and inactive calls. The rule behind the calls is not given here.

For this assay, the target named is Plasmodium falciparum protein kinase 6 (PK6, PF3D7_1337100) (UniProt Q8IDW1). As to the kind of experiment: PfPK6 kinase inhibitors, biochemical, TCAMS library (AID 1159586). The note with it: recombinant PfPK6, Kinase-Glo ATP depletion luminescence. In general terms: In Kinase-Glo more light means more ATP remaining.
Chain of Plasmodium falciparum protein kinase 6 (PK6, PF3D7_1337100) (Q8IDW1 1-305): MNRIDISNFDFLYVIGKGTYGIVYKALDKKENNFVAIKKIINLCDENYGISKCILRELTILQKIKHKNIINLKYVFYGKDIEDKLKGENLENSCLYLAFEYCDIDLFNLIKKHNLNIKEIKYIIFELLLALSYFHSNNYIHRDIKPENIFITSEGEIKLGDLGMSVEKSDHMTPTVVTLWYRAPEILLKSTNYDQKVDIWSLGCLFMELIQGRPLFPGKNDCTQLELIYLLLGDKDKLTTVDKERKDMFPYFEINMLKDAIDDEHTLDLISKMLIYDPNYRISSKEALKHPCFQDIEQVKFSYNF
Consider `Cc1[nH]nc2ccc(-c3cc(OC[C@@H](N)Cc4ccccc4)cnc3-c3cc4ccccc4s3)cc12`, for which the outcome was inactive.
For `Cc1ccc(Nc2c3ccccc3nc3ccc(C)cc23)cc1`, the result was inactive.
Turning to `NS(=O)(=O)c1cccc(N=Cc2c(O)[nH]c3ccc(S(=O)(=O)Cc4c(Cl)cccc4Cl)cc23)c1`, the outcome was inactive.
As to `O=C(O)c1ccc(-c2cnc3ccc(NC4CCC(O)CC4)nn23)cc1` (stereo unspecified), the outcome was inactive.
Regarding `CCN(CC)CCCC(C)Nc1nc(C=Cc2ccc(Br)cc2)nc2cc(Cl)ccc12` (stereo unspecified), the result was inactive.
In the case of `COc1ccc(NC(=O)c2ccc(-c3cccc(OCc4ccccc4)c3)cc2)cc1N1CCN(C)CC1`, the result was inactive.
With `CCc1cc2c3c(N)nc(N)nc3ccc2n1C(C)(C)C`, the outcome was inactive.
For `CC(Sc1n[nH]c(-c2ccccc2Br)n1)C(=O)Nc1ccc(F)cc1` (stereo unspecified), the result was inactive.
Next, `O=c1c2cccnc2sn1-c1ccccc1`: “inactive”; `O=C(CN1C(=O)CC1S(=O)(=O)Cc1ccco1)NCCCCCCc1ccc(F)cc1` (stereo unspecified): “inactive”; `CCN(CC)CCNC(=O)c1ccc(N=Cc2c(O)[nH]c3ccc(S(=O)(=O)Cc4c(Cl)cccc4Cl)cc23)cc1`: “inactive”.
For `N#Cc1ccc(C(=O)Nc2cc(-c3cccc(O)c3)cc3[nH]ncc23)cc1`, the outcome was inactive.
`C[C@H]1CN(Cc2ccc(-c3cccc(CNC(=O)c4cccc(C(=O)c5ccc(Cl)c(Cl)c5)c4)c3)s2)CCN1`: the result was inactive.
On to `COc1cc2c(cc1C(F)(F)F)N(C(=O)Nc1ccc(Br)cn1)CC2`, for which the outcome was inactive.
Consider `Brc1ccsc1-c1nc(NC2CCN(Cc3ccccc3)CC2)no1`, for which the result was inactive.
Take `Clc1ccc(C=NNc2ccnc3cc(Cl)ccc23)cc1`: the result was inactive.
Turning to `Cc1cccc(Cn2ccc3c(N)nc(N)nc32)c1`, the outcome was inactive.
For the compound `Cc1nc(Nc2ccc(F)cc2)nc(N2CCc3ccccc3[C@@H]2C)c1C`, the result was inactive.
Regarding `Fc1ccccc1C=NNc1ccnc2cc(Cl)ccc12`, the result was inactive.
Regarding `c1ccc2c3c([nH]c2c1)C(c1ccc2c(c1)CCO2)N(c1ncnc(N2CCN(CCCN4CCOCC4)CC2)n1)CC3` (stereo unspecified), the outcome was inactive.
In the case of `COc1c(C2CCN(CCCCNC(=O)C=Cc3ccccc3C(F)(F)F)CC2)ccc2c1CCCC2`, the outcome was inactive.
Take `CCS(=O)(=O)c1ccc(OC)c(Nc2nccc(-c3c(-c4cccc(NC(=O)c5c(F)cccc5F)c4)nn4ncccc34)n2)c1`: the outcome was inactive.
As to `Clc1cccc(C=NNc2ccnc3cc(Cl)ccc23)c1`, the result was inactive.
Turning to `C[C@@H]1CN(c2ccc3[nH]cc(Sc4ccc(-c5cccs5)cc4)c3c2)C[C@H](C)N1`, the result was inactive.
As for `O=[N+]([O-])c1ccc(-n2nc(-c3cccnc3)n(Cc3ccco3)c2=S)c(Cl)c1`, the result was inactive.
Turning to `COc1cc(Nc2nccc(-c3c(-c4cccc(NC(=O)c5c(F)cccc5F)c4)nn4ncccc34)n2)cc(OC)c1OC`, the outcome was inactive.
The value for `Cn1cccc1C(=O)Nc1cccc(-c2nn3ccccc3c2-c2ccnc(Nc3ccc4c(c3)OCCO4)n2)c1` was “inactive”; that for `CC(C)CN1C(=O)C(c2ccc(F)c(F)c2)=C(O)C1c1ccccc1` (stereo unspecified) was “inactive”; that for `Cc1ccc(Cn2ccc3c4c(N)nc(N)nc4ccc32)cc1` was “inactive”.
With `O=C(Nc1ccccc1)Nc1cccc(-c2nn3c(OCCN4CCCC4)cccc3c2-c2ccncc2)c1`, the result was inactive.
On to `Cc1ccc(-n2c(C)cc(C(=O)CN3C(=O)NC(Cc4ccccc4)C3=O)c2C)cc1` (stereo unspecified), for which the result was inactive.
Regarding `Cc1csc2nc(C(C)c3ccc(NC(=O)c4cccs4)cc3)oc(=O)c12` (stereo unspecified), the result was inactive.
For `Cc1nc2ccccc2n1C1C[C@H]2CC[C@@H](C1)N2CCC1(c2ccccc2)CCN(C(=O)Nc2ccc(C(F)(F)F)cc2)CC1` (stereo partly specified), the outcome was inactive.
With `COc1cc(Cc2cnc(N)nc2N)ccc1OCc1csc(-c2ccc(Cl)cc2)n1`, the outcome was inactive.
With `CCn1c(-c2nonc2N)nc2c(-c3cc4ccccc4s3)ncc(C(=O)N3CCC(N)C3)c21` (stereo unspecified), the outcome was inactive.
The value for `Cc1ccccc1Cn1ccc2c3c(N)nc(N)nc3ccc21` was “inactive”.

The values are drawn from PubChem BioAssay.
